Structures can show the parent of a compound that is named as a salt. Values without a mark were called inactive.
These compounds were tested on NCI-H1688 (assay: inhibition of cell viability relative to untreated control (fraction); higher = stronger growth inhibition, active = 0.5 or more). Details: 30 µM; 24 h.
Summary of the method: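 NCI-H1688 small cell lung cancer cells were seeded at 3 × 10^3 cells/well in 96-well plates and treated 24 h later with a natural compound library (TargetMol) at 30 µM for 24 h, at 37°C with 5% CO2. Viability was read in triplicate with Cell Counting Kit-8 as absorbance at 450 nm. Inhibition of cell viability is expressed as a fraction, derived from viability normalised to the untreated control.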

SMILES	inhibition of cell viability
O=C1CCC[C@@H]2[C@H]3CCC[N+]4([O-])CCC[C@@H](CN12)[C@@H]34 (some centres not stated) [Oxymatrine]	0.0776
O=C(CCc1ccc(O)cc1)c1c(O)cc(O)cc1O[C@@H]1O[C@H](CO)[C@@H](O)[C@H](O)[C@H]1O [Phlorizin]	-0.0544
COc1cc(/C=C/C(=O)O)ccc1O [Ferulic Acid]	0.0447
NCCc1c[nH]cn1 [Histamine]	0.233
CN[C@@H]1[C@H](O[C@H]2[C@H](O[C@H]3[C@H](O)[C@@H](O)[C@H](N=C(N)N)[C@@H](O)[C@@H]3N=C(N)N)O[C@@H](C)[C@]2(O)C=O)O[C@@H](CO)[C@H](O)[C@H]1O [Streptomycin sulfate]	-0.138
COc1ccc(-c2cc(=O)c3c(O)cc(O[C@@H]4O[C@H](CO[C@@H]5O[C@@H](C)[C@H](O)[C@@H](O)[C@H]5O)[C@@H](O)[C@H](O)[C@H]4O)cc3o2)cc1O [Diosmin]	-0.00104
Cc1c(C)c2c(c(C)c1O)CC[C@@](C)(CCC[C@H](C)CCC[C@H](C)CCCC(C)C)O2 [Vitamin E]	-0.243
CO[C@H]1C[C@H](O[C@H]2[C@H](C)O[C@@H](O[C@@H]3/C(C)=C/C[C@@H]4C[C@@H](C[C@]5(C=C[C@H](C)[C@@H](C6CCCCC6)O5)O4)OC(=O)[C@@H]4C=C(C)[C@@H](O)[C@H]5OC/C(=C\C=C\[C@@H]3C)[C@]54O)C[C@@H]2OC)O[C@@H](C)[C@@H]1O [Doramectin]	0.993 (active)
O=c1c(-c2ccc(O[C@@H]3O[C@H](CO)[C@@H](O)[C@H](O)[C@H]3O)cc2)coc2cc(O)cc(O)c12 [Sophoricoside]	0.495
OC[C@H]1O[C@H](O)[C@H](O)[C@@H](O)[C@H]1O [Alpha-D-galactose]	0.0334
Cc1cc2nc3c(=O)[nH]c(=O)nc-3n(C[C@H](O)[C@H](O)[C@H](O)CO)c2cc1C [Riboflavin]	0.284
Cc1cc(O)cc(O)c1C(=O)O [Orsellinic acid]	-0.313
CC(C)=CCC[C@](C)(O)[C@H]1CC[C@]2(C)[C@@H]1[C@H](O)C[C@@H]1[C@@]3(C)CC[C@H](O)C(C)(C)[C@@H]3CC[C@]12C [(20S)-Protopanaxadiol]	-0.0275
OC[C@@H](O)[C@@H](O[C@H]1O[C@H](CO)[C@@H](O)[C@H](O)[C@H]1O)[C@H](O)[C@@H](O)CO [Maltitol]	0.0233
O=C(O)c1cc(O)c2c(c1)[C@H]([C@H]1c3cc(C(=O)O)cc(O)c3C(=O)c3c(O[C@@H]4O[C@H](CO)[C@@H](O)[C@H](O)[C@H]4O)cccc31)c1cccc(O[C@@H]3O[C@H](CO)[C@@H](O)[C@H](O)[C@H]3O)c1C2=O [Sennoside A]	0.0197
O=C(O)CCCC[C@@H]1CCSS1 [Thioctic acid]	-0.0532
C1CCN2C[C@@H]3C[C@@H](CN4CCCC[C@@H]34)[C@H]2C1 [(-)-Sparteine sulfate pentahydrate]	0.237
C=C[C@H]1[C@H](O[C@@H]2O[C@H](CO)[C@@H](O)[C@H](O)[C@H]2O)OC=C2C(=O)OCC[C@]21O [Swertiamarin]	-0.0605
N[C@@H](CCC(=O)N[C@@H](CS)C(=O)NCC(=O)O)C(=O)O [Glutathione]	-0.00752

SMILES	inhibition of cell viability
COc1ccc2cc1Oc1ccc(cc1)C[C@H]1c3c(cc4c(c3Oc3cc5c(cc3OC)CCN(C)[C@@H]5C2)OCO4)CCN1C [Cepharanthine]	1.01 (active)
CC1=CC(=O)CC(C)(C)[C@@]1(O)/C=C/C(C)=C\C(=O)O [Abscisic acid]	-0.139
CC(=O)O[C@]1(C(C)=O)CC[C@H]2[C@@H]3C[C@H](C)C4=CC(=O)CC[C@]4(C)[C@H]3CC[C@@]21C [Farlutin]	0.01
O=C(O)C(O)Cc1ccc(O)c(O)c1 (configuration not stated) [Sodium Danshensu]	-0.0463
CC1=CC(=O)c2ccccc2C1=O [Menadione]	0.979 (active)
CC(=O)OCC(=O)[C@@]1(O)CC[C@H]2[C@@H]3CCC4=CC(=O)CC[C@]4(C)[C@H]3C(=O)C[C@@]21C [Cortisone acetate]	-0.148
COc1cc(O)c2c(c1)C(=O)c1cc(C)cc(O)c1C2=O [Rheochrysidin]	0.0809
CCCCCCCCCCCCCCCC(=O)O [Palmitic acid]	0.0796
CC(C)C[C@@H](NC(=O)[C@H](C)NC(=O)CNC(=O)[C@@H](NC=O)C(C)C)C(=O)N[C@@H](C)C(=O)N[C@@H](C(=O)N[C@H](C(=O)N[C@H](C(=O)N[C@@H](Cc1c[nH]c2ccccc12)C(=O)N[C@H](CC(C)C)C(=O)N[C@@H](Cc1c[nH]c2ccccc12)C(=O)N[C@H](CC(C)C)C(=O)N[C@@H](Cc1c[nH]c2ccccc12)C(=O)N[C@H](CC(C)C)C(=O)N[C@@H](Cc1c[nH]c2ccccc12)C(=O)NCCO)C(C)C)C(C)C)C(C)C [Gramicidin]	0.981 (active)
C/C(=C\C(=O)OCCCCCCCCC(=O)O)C[C@@H]1OC[C@H](C[C@@H]2O[C@H]2[C@@H](C)[C@H](C)O)[C@@H](O)[C@H]1O [Mupirocin]	0.0375
Oc1ccc(CC2NCCc3cc(O)c(O)cc32)cc1 (configuration not stated) [Demethyl]	0.182
CC12CCC(CC1=O)C2(C)C (configuration not stated) [Camphor]	-0.239
O=c1cc(-c2ccccc2)oc2cc(O)cc(O)c12 [Chrysin]	0.197
Cn1c(=O)c2[nH]cnc2n(C)c1=O [Aminophylline]	0.644 (active)
COc1ccc(-c2coc3cc(O)cc(O)c3c2=O)cc1 [Biochanin A]	-0.0526
CC[C@]12CCCN3CCc4c(n(c5ccccc45)[C@@](O)(C(=O)OC)C1)[C@@H]32 [Vincamine]	0.408
C=C1CC[C@H]2O[C@]2(C)CC[C@@H]2[C@@H]1CC2(C)C [Caryophyllene oxide]	-0.0678
O=C1O[C@H]([C@H](O)CO)C([O-])=C1O.[Na+] [Sodium erythorbate]	0.0513

— the supplement of paper PMC11634586
